# Results taken from ChEMBL document CHEMBL5724796, “Tm Shift (DSF) assay results for EUbOPEN Chemogenomics Library” (2024).
# Non-standard residues stand in square brackets, D forms with d. Residues, ends and D or L forms follow the SMILES beside them. Nle = CCCC[C@H](N)C(=O)O
# Target: Cyclin-dependent kinase 2 (Homo sapiens) (UniProt P24941)
# Conditions: Compound concentration 20.0 uM
row,SMILES,ΔTm [°C]
1,O=C(O)c1cccc(-c2ccc(-c3cn(C(=O)N4CCCCC4Cc4ccccc4)nn3)cc2)c1 (stereo not given),-0.87
2,CC(=O)N[C@@H](CC(C)C)C(=O)N[C@@H](CCC(=O)O)C(=O)N[C@@H](Cc1cnc[nH]1)C(=O)N[C@H](C=O)CC(=O)O (Ac-LEHD-aldehyde),0.05
3,Cc1cc(N2C[C@@H](C)N[C@@H](C)C2)ncc1-c1ccc(-c2nc3c(ccn3C)c(=O)[nH]2)cc1,0.78
4,O=c1[nH]c(N2CCC3(CC2)CN(CCO)c2cc(F)cc(F)c23)nc2c1CCCC2,0.1
5,COc1cc2c(cc1-c1c(C)noc1C)[nH]c1nc(C)nc(-c3ccnc4ccccc34)c12,-0.3
6,O=S(=O)(O)c1ccc2cc(/N=N/c3cc(S(=O)(=O)O)c4cccnc4c3O)ccc2c1,2.89
7,O=C(c1cc(Cc2n[nH]c(=O)c3ccccc23)ccc1F)N1CCN(C(=O)C2CC2)CC1,0.66
8,CS(=O)(=O)N1CCN(C(=O)c2cnc3ccc(F)cc3c2-c2ccc(C3(C#N)CC3)cc2)CC1,0.13
9,CN1CCN2c3c(cccc31)[C@@H]1CN(CCCC(=O)c3ccc(F)cc3)CC[C@@H]12,-0.01
10,CC(=O)N[C@@H](C)C(=O)N[C@@H](CCC(=O)O)C(=O)N[C@H](C(=O)N[C@@H](C=O)CC(=O)O)C(C)C,-0.37
11,O=C(COc1ccc(-c2oc3cc(O)c(C(=O)O)cc3c2C#Cc2cccc(Cl)c2)cc1)NC1CC1,0.55
12,Nc1ncnc2c1ncn2[C@@H]1O[C@H](C(=O)N2CCN(CC(=O)Nc3cccc4c3CNC4=O)CC2)[C@@H](O)[C@H]1O,-0.11
13,CCCCN(Cc1ccc(C(=O)NO)cc1)C(=O)Nc1ccccc1,0.54
14,OC[C@H]1O[C@@H](c2ccc(F)c(Cc3cc4ccccc4s3)c2)[C@H](O)[C@@H](O)[C@@H]1O,0.04
15,COc1cc(-c2cn(C)c(=O)c3cnccc23)cc(OC)c1CN(C)CC(=O)NCCOCCOCCNc1cccc2c1C(=O)N(C1CCC(=O)NC1=O)C2=O (stereo not given),0.21
16,CCCC[C@@H](C=O)NC(=O)[C@H](CC(C)C)NC(=O)[C@H](CC(C)C)NC(C)=O (Ac-Leu-Leu-[Nle]-aldehyde),0.09
17,Cc1cc(C)c(CNC(=O)c2cc(-c3ccc(N4CCN(C)CC4)nc3)cc3c2c(C)cn3C(C)C)c(=O)[nH]1,0.39
18,C=CC(=O)Nc1cccc(-c2c[nH]cc2CN(C)CCN)c1,0.4
19,CC(=O)N[C@@H](Cc1ccc(O)cc1)C(=O)N[C@H](C(=O)N[C@@H](C)C(=O)N[C@@H](CC(=O)O)C(=O)COC(=O)c1c(C)cccc1C)C(C)C,0.14
20,CC(=Cc1cc(C)ccc1C=C(C)C(=O)NC(=N)N)C(=O)N=C(N)N,-0.11
21,Cc1cc(C(=O)N2CCN(C3CN(C(=O)c4ccc(-c5ccccc5)cc4)C3)CC2)no1,-0.01
22,CCC[C@H]1CNCc2c1[nH]c(=O)c(C#N)c2N1CCC2(CC1)CC2,-0.06
23,CN(CCOc1ccc(-c2ccc3c(c2)OCO3)cc1C(C)(C)C)CC(=O)O,-0.18
24,Cc1ccc(NC2=CC(=O)c3sc(C)nc3C2=O)cc1,0.97
25,CNCCC(Oc1ccccc1OC)c1ccccc1 (stereo not given),-0.03
